# Pf Dd2 growth: inhibitors of Plasmodium falciparum Dd2 growth; AID 1347417; hit rate 4.3% among 120,000; Potency, µM (doses to about 28.9 µM), for the others: top-dose activity, negative = inhibition, usual class: inhibitors; P. falciparum Dd2 growth, SYBR Green, 72 h; active = well fitted inhibition curve with a large enough effect;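 note: plate controls were DMSO vehicle for no effect and reference drug for full effect; nearly all actives have a fitted effect of over 65% in size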
#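 Readout: SYBR Green fluorescence, 485 nm excitation, 535 nm emission, after ~16 h lysis at 37C. Before that, Dd2-infected red cells (2.5% hematocrit) grew 72 h with compound, 29 uM top final concentration.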
# Starred values were filed as active, the others as inactive; i = inactive; [ ] = remark or other dose. The sample as a whole holds a higher share of hits than the screen did. Potency is the fitted concentration of half-maximal effect.
SMILES,Pf Dd2 growth
O=C(NCc1ccc(F)cc1)c1csc(N2CCN(c3ccccc3F)CC2)n1,i
COc1cc2c(C(=O)N(C)c3cccc(C(F)(F)F)c3)cn(CC(C)C)c(=O)c2cc1OC,-16.7%
COCCCNC(=O)C1COC2(CCC(C)CC2)N1C(=O)c1ccccc1F (centres undefined),0.0%
COCC[C@]1(O)CCN(C(=O)c2ccc(C#N)nc2)C[C@H]1C,-1.7%
Cc1noc(C)c1-c1cc(-c2cccc(N3CCOCC3)c2)cn2cncc12,6.31µM*
COc1cccc(N2CCN(C(=O)C3CCCN(Cc4cccnc4)CCC(=O)NCC3)CC2)c1 (centres undefined),3.98µM*
COc1ccccc1C(=O)Nc1ccc([C@@H](O)[C@H]2COCC(=O)N2Cc2ccc(F)cc2)cc1,-25.0%
Cc1noc(C)c1S(=O)(=O)N1CC(N(C)Cc2cccnc2)C1,-14.0%
Cc1cccc(C)c1NC(=O)C1CCCN1S(=O)(=O)c1cccc2nsnc12 (centres undefined),i
COc1ccc2nc3sc(C(=O)Nc4ccccc4F)cc3cc2c1,9.4%
Cc1cc(-c2cc3c(nc2-c2ccccc2)nc(C(=O)NCCN(C)C)n3C)ccn1,-19.8%[44.1 µM]
Cc1cc(C(=O)N[C@H]2CCOC[C@H]2C2CCOCC2)cc2sc(N)nc12,2.9%
COc1ccc(-c2nc(C3CN(C(=O)NCc4ccccc4)C3)no2)cc1,-24.9%
COc1cc(-c2cnc3n[nH]c(-c4ccc(F)cc4C)c3n2)ccn1,14.8%[44.1 µM]
Cn1nccc1C(=O)NCC(=O)N1CCCCCNC(=O)CC1c1ccccc1 (centres undefined),31.0%
Cc1nnc([C@@H]2CC(F)(F)CN2C(=O)c2nn(C)c3ccccc23)o1,-8.7%
CCCn1c(C)cnc1CC1CCN(C(=O)C2(c3ccc(OC)cc3)CC2)C1 (centres undefined),5.01µM*
O=C(c1ccc(Cl)cc1)N1CC2(CCN(C3COC3)CC2)Cc2ccccc21,10.2%
CNC(=O)C(C)(C)N1CCC[C@H]1C(=O)N1CCc2ccccc2C1,i
O=C(C1CC2(CCNCC2)CN1)N1CCc2c(nc(CC3CC3)[nH]c2=O)C1 (centres undefined),3.4%
O=C(Cn1cccc1-c1nc(-c2ccc(F)cc2)no1)NCCc1ccc(Cl)cc1,-13.8%
N#Cc1ccc(C(=O)N2CC(C(=O)NCCc3ccncc3)C3(CCOCC3)C2)cc1 (centres undefined),22.0%
O=C(NCc1cc(F)ccc1F)C1Cn2cccc2C(=O)N1Cc1ccccc1 (centres undefined),-11.6%
c1cnc(N2CCOCC2)c(OC2CCNC2)n1 (centres undefined),1.41µM*
COc1ccc(C2c3c(oc4ccc(C)cc4c3=O)C(=O)N2CCCN2CCOCC2)cc1OC (centres undefined),-7.3%
SMILES,Pf Dd2 growth
Cc1ccc(Nc2sc(C(=O)c3ccccc3)c(N)c2C(=O)NC(C)C)cc1,-2.7%
O=C(c1ccccn1)N1CCCC(c2noc(COc3ccccc3)n2)C1 (centres undefined),10.6%
COc1ccc(-c2nc3c(c(SCC(=O)Nc4ccccc4F)n2)Cc2cc(C)ccc2O3)cc1,18.5%
O=C(c1cccc(O)c1)N1CC=C(c2cnc3cnc(-c4ccccc4)cn23)CC1,2µM*
CCN(CC)C(=O)[C@@H]1CCC[C@@H](NC(=O)c2cc(C)on2)CN(C)C(=O)C1,-10.2%[44.1 µM]
CC(C)(C)C(=O)N1CC[C@@H](CC(=O)O)[C@@H](CCN2CCN(c3ccc(F)cc3)CC2)C1,-19.2%[44.1 µM]
O=S(=O)(N[C@@H]1C[C@H](Cn2cc(C3CC3)nn2)[C@@H](O)[C@H]1O)c1ccccc1,-25.0%[44.1 µM]
CN(C)c1nc2c(c(=O)[nH]1)CCN(Cc1ccccc1)CC2,16.7%[5.79 µM]
Cc1cccc(-n2nc(-c3c(C)nc4scc(CC(=O)N5CCCC5)n4c3=O)cc2C)c1,-5.0%
COc1ccc(-n2nc(C3CCN(C(=O)c4ccccc4)CC3)[nH]c2=O)cc1,-21.3%
COc1ccc(C2C=C(c3cccc(OC)c3)Nc3c(C(=O)Nc4ccccc4)cnn32)cc1 (centres undefined),12.6µM*
Cc1cc(C(=O)N2CCC3(CC(=O)Nc4ccccc4N3)C2)ccc1Cl (centres undefined),9.2%
Cc1ccc(NC(=O)c2cnn3c2NC(c2ccccc2)=CC3c2ccccc2)cc1 (centres undefined),i
O=C(COc1ccccc1)NCC(c1ccc(Cl)cc1)N1CCOCC1 (centres undefined),-3.5%
O=C(c1ccc2[nH]ccc2c1)N1CCCC(Cc2noc(-c3ccccn3)n2)C1 (centres undefined),i
CCOC(=O)C1CCCN(C(=O)C2CCN(c3nnc(C)c4c(C)n(-c5ccccc5)nc34)CC2)C1 (centres undefined),10µM*
CS(=O)(=O)NC1CCN(c2nc(-c3cccnc3)nc3c2CNC3)CC1,3.9%
COc1ccccc1N1CCN(C(=O)c2ccc(Nc3nc4ccccc4n4nnnc34)cc2)CC1,10µM*
COCc1nc(C2CC(Nc3ccnc4cc(Cl)ccc34)C2)cc(=O)[nH]1 (centres undefined),2.51µM*
COc1ccc(NC2CCCN(C(=O)CCCS(N)(=O)=O)C2)cc1 (centres undefined),-3.9%
O=C(c1n[nH]c(=O)c2ccccc12)N1CCN(C(=O)N2CC3CC(C2)[C@H]2CCCC(=O)N2C3)CC1 (some centres undefined),7.1%
CCNC(=O)N1CCc2cc(OC)c(OC)cc2C1CNC(=O)CC(C)C (centres undefined),0.3%
CC(C)OCCCNc1nc2c([S+](=O)([O-])c3ccc(Cl)cc3)nnn2c2ccccc12,9.9%
O=C(Cc1ccccc1)N1CCNc2cnc(Nc3ccccc3)nc2C1,-20.4%[44.1 µM]
COC(=O)c1cc2sc(C)cc2n1Cc1ccccc1,-6.8%
SMILES,Pf Dd2 growth
CCOc1ccc(C(=O)Nc2cc3c(cc2N2CCCC2)n(C)c(=O)c(=O)n3C)cc1OCC,-16.2%
c1cc(-c2cc(-c3ccc(N4CCOCC4)nc3)cn3cncc23)ccn1,i
CN1CCN(Cc2cnn(-c3cccc(Cl)c3)c2)CC1CCO (centres undefined),14.1µM*
CN(CC1CCOCC1)C(=O)c1cccc(Br)c1,-15.8%
COCCCNc1ncccc1-c1cc(-c2ccccc2)nc2c(C)noc12,i
O=c1c2ccccc2nc(/C=C/c2ccccc2)n1-c1ccccc1F,i
CCNC(=O)N1CC(Oc2cccc(-c3nc(-c4ccccc4)no3)c2)C1,1.26µM*
Cc1ccc(Sc2c(C)nn(C(=O)c3ccc(Br)cc3)c2C)cc1,26.9%
COc1ccc(CN2CCCCCNC(=O)[C@@H]3CCC[C@@H]32)cc1Cn1ccnc1,8.91µM*
Cc1ccc(-n2c(C)cc(C(=O)C(=O)Nc3ccccc3)c2C)c(C)c1,5.01µM*
CCC(=O)N1Cc2ccccc2CC2(CCN(CC3CCNC3)C2)C1 (centres undefined),9.4%
CCc1ccc(C(=O)c2cn(CC(=O)Nc3ccc(OC)cc3OC)c3ccc(CC)cc3c2=O)cc1,i
Cc1cc(C)n(CCCC(=O)N2C[C@H](CO)C[C@H](CN(C)C)C2)n1,-3.4%
COCC(=O)NCC1c2cc(OC)c(OC)cc2CCN1C(=O)Nc1cccc(F)c1 (centres undefined),i
COc1ccc(CNC[C@H]2COCc3nc4cc(F)ccc4n32)cn1,i
CN(Cc1cccn1C)[S+](=O)([O-])c1cccs1,-5.1%[44.1 µM]

# Screens from PubChem.
